Screening results: PubChem, Center for Chemical Genomics, University of Michigan
Compounds with a hit are over-represented: about 0.93% of the library has one in this group of screens.
CDC25B-CDK2 inh = primary biochemical HTRF screen for blockers of M-phase inducer phosphatase 2 binding to CDK2/cyclin A | AID 1259370, 2018 | z-score (concentration not given with the values) | P30305+P24941 | hit rate 0.72% among 94,000 | HTRF CDC25B-CDK2/CyclinA binding, anti-His/anti-Flag; stronger effect = higher value; in the data active = z-score above about 3.2
TAR Tat displ = TAR RNA-Tat peptide displacers, HIV-1, primary screen, biochemical, FRET, FAM/TAMRA-labeled Tat. AID 1259389, 2018. hit rate 0.6% among 100,000. z-score (concentration not given with the values). HIV-1 TAR RNA, Tat peptide displacement FRET; stronger effect = higher value; active = z-score of 3 or more in at least 2 runs
Numbers without * were called inactive; . = no result shown.

SMILES | CDC25B-CDK2 inh | TAR Tat displ
O=C(/C=C/c1ccc(O)c(O)c1)c1ccc(O[C@@H]2O[C@H](CO)[C@@H](O)[C@H](O)[C@H]2O)c(O)c1O | . | 31*
NC(=O)c1c(NC(=O)c2cc(-c3ccco3)on2)sc2c1CCCC2 | -0.38 | .
Cc1ccc(NC(=O)c2nccnc2C(=O)O)cc1 | -0.79 | .
O=C(CSc1ccsc1[N+](=O)[O-])Nc1ccc(Br)cc1F | 3.6 | 13*
C=CCNC(=O)Nc1ccc2nc3c4ccccc4c4ccccc4c3nc2c1 | 21* | .
O=C1c2cccc(O)c2C(=O)c2c(O)cccc21 | . | 3.1
CSc1ccccc1C(=O)Nc1nnc2n1CCCS2 | . | 1.2
Clc1ccc(Cc2nnc3sc(/C=C/c4cccs4)nn23)cc1 | -1.5 | 1.1
O=C(O)c1cc2ccccc2c(=O)[nH]1 | . | 1.9
O=C(/C=C/c1cccc(C(=O)NO)c1)NO | . | 0.97
CCCN1C(=O)N(c2ccc(C)c(Cl)c2)C2CS(=O)(=O)CC21 (configuration not stated) | . | 0.46
O=C(NCc1ccc2c(c1)OCO2)Nc1ccc2snnc2c1 | -2.3 | .
CNC(=O)c1nnc(-c2ccc3c(c2)OCO3)o1 | . | 0.5
Oc1ccc(-c2nc(-c3ccccc3)c(-c3ccc(O)cc3)[nH]2)cc1 | -1.4 | -1.7
O=C(CCc1nc(CS(=O)(=O)c2ccccc2)no1)NC1CCCC1 | . | 0.57
O=C(O)c1cc(-c2ccco2)nc2ccc(Br)cc12 | . | 6.4*
Cc1nnc2sc(/C=C/c3ccco3)nn12 | -1.1 | 11*
Cc1ccccc1-c1nc(Cn2nc(C)c3c(C)onc3c2=O)c(C)o1 | . | -1.2
O=C(CSc1nccn1C1CCCCC1)Nc1ccc2c(c1)OCO2 | . | 1.6
CCCCOC(=O)c1ccc(NC(=S)NC(NC(=O)Cc2ccccc2)C(Cl)(Cl)Cl)cc1 (configuration not stated) | -1.7 | .
Cc1ccc(C)n1-c1cc(C(=O)O)cc(C(=O)O)c1 | 0.35 | 17*
CN1CCc2nc3sc(C(=O)Nc4cccc(Cl)c4)c(N)c3cc2C1 | -2 | -1.6
COc1ccc(N2CSC3=C(C#N)C(c4ccc(SC)cc4)CC(=O)N3C2)c(OC)c1 (configuration not stated) | 2.5 | -0.01
O=S(=O)(CCc1ccccc1)Nc1ccc2c(c1)N(S(=O)(=O)c1ccccc1)CCC2 | . | 0.48
CN(C(=O)C1CCN(S(=O)(=O)c2ccc3c(c2)oc(=O)n3C)CC1)C1CCCCC1 | -0.22 | .
SMILES | CDC25B-CDK2 inh | TAR Tat displ
O=C(NNc1cc(C(F)(F)F)nc2ccccc12)Nc1ccccc1 | 0.86 | .
CS(=O)(=O)c1ncc(Cl)c(C(=O)Nc2cccnc2)n1 | 0.16 | 2.2
Cc1ccc(-c2nn3c(C)nnc3s2)cc1 | -0.67 | 0.49
Cc1ccc2[nH]c(=O)c(-c3noc(-c4ccco4)n3)cc2c1 | 10* | 28*
COc1ccc(Nc2nc(-c3ccccn3)cs2)cc1 | -1.8 | 1.6
COc1ccc(Cl)c(Cn2cnc3c2c(=O)n(C)c(=O)n3C)c1 | -0.26 | .
COc1cc(OC)c(Nc2ncnc3sc(C(=O)O)c(C)c23)cc1Cl | . | 4.2*
COCCn1c(C)cc(C(=O)C(=O)Nc2nnc(-c3ccco3)s2)c1C | -1.6 | 31*
O=C1c2ccccc2-c2onc3c(N4CCN(CCO)CC4)cc(NCc4ccco4)c1c23 | 0.21 | -5.5
CC(=O)N1c2ccc(S(=O)(=O)NCC3CCC(C(=O)Nc4nccs4)CC3)cc2CC1C (configuration not stated) | . | -0.81
S=C(Nc1ccc2nc3c4ccccc4c4ccccc4c3nc2c1)NC1CC1 | 7.1* | .
Fc1ccc(-c2noc3ncnc(N4CCC(N5CCCCC5)CC4)c23)cc1 | . | 0.5
Cc1oc(-c2ccccc2)nc1CSc1nc2ncccc2o1 | . | -0.05
COc1ccc(S(=O)(=O)Nc2cccc(-c3ccc(N4CCCC4)nn3)c2)cc1 | . | 2.2
CCn1cnc2cc(NCc3ccco3)ccc21 | 16* | 0.58
COC(=O)C1=C(OC(=O)CN2C(=O)CCC2=O)c2ccccc2S(=O)(=O)N1C(C)C | 6.3* | 0.12
O=C(NC1CCCC1)C1CCCN(S(=O)(=O)c2ccc3[nH]c(=O)oc3c2)C1 (configuration not stated) | . | 1.1
CCN(CC)CCCNC(=O)c1nn(C)c2c1CS(=O)(=O)c1ccccc1-2 | -1.5 | 6.9*
CCOC(=O)c1cnc(SCC(=O)O)nc1N | . | 0.84
Cc1cccc(CSc2nc(-c3cccs3)nc3c2c(=O)n(C)c(=O)n3C)c1 | -1.6 | .
C[C@](N)(Cc1ccc(O)cc1)C(=O)O | 0.99 | .
COC(=O)c1cc(NC(=O)c2ccc3ccccc3c2)cc(C(=O)OC)c1 | -2 | .
c1csc(-c2nc(-c3cccs3)c(-c3cccs3)[nH]2)c1 | 19* | -0.71
COc1cccc(C(=O)NC(NC(=S)Nc2ccc(Cl)cc2Cl)C(Cl)(Cl)Cl)c1 (configuration not stated) | 2 | .
Nc1ccc(O)c2c1C(=O)c1c(N)ccc(O)c1C2=O | -2.6 | .
SMILES | CDC25B-CDK2 inh | TAR Tat displ
CCn1c(N)c(C(=O)Nc2ccccc2)sc1=S | . | 1.6
O=C(NC1CC1)c1ccc(NC(=O)c2nsc3ccccc23)cc1 | -3.1 | 2.2
O=S(=O)(Nc1ccc(-c2nnc(-c3ccccc3)o2)cc1)c1ccccc1Cl | . | 1.7
CN(C)C(=O)Nc1ccc2snnc2c1 | 1.9 | -0.37
Cc1nc2nc(-c3ccco3)[nH]n2c(=O)c1Cc1ccccc1 | 13* | 1.1
CCc1cc2c3c([nH]c2cc1S(=O)(=O)NCC1CCCO1)CC(C)(C)CC3=O (configuration not stated) | . | 0.97
CC1C(=O)Nc2ccc(S(=O)(=O)N3CCN(C4CCCCC4)CC3)cc2NC1=O (configuration not stated) | -1.2 | 0.67
O=C(COC(=O)c1ccc2nc3c4ccccc4c4ccccc4c3nc2c1)c1ccccc1 | -2 | .
O=C1CC(c2ccco2)Cc2[nH]c(=O)c(-c3nc(-c4ccccc4)cs3)cc21 (configuration not stated) | 17* | -4.4
CC1CSc2ccc(S(=O)(=O)NC3CCCCC3)cc2NC1=O (configuration not stated) | . | 1.2
Cn1c(N2CCN(C(=O)C3CC(=O)N(C4CCCCC4)C3)CC2)cc(=O)n(C)c1=O (configuration not stated) | . | 1.3
O=C1c2cccc3c(N4CCOCC4)ccc(c23)C(=O)N1c1cc(Cl)ccc1O | 9.7* | -4.8
O=C(NCc1ccco1)c1ccc2nc(-c3cccs3)c(-c3cccs3)nc2c1 | . | -0.7
